# In PubChem BioAssay (NCATS):
# Records with an inconclusive call do not appear. Where a call stands in place of a potency, no number is given. Activity calls are given as the source filed them. Calls follow the shape of the dose curve; as a rule, active = well fitted inhibition curve with a large enough effect; inconclusive = small, poorly fitted or top-dose-only effect; inactive = flat fitted curve, though single readings scatter.
# Experiment: P-glycoprotein substrates identified in KB-8-5-11 adenocarcinoma cell line, qHTS therapeutic library screen (AID 1346987); also: nearly all actives have a fitted effect of over 65% in size
# Details: KB-8-5-11 (P-gp overexpressing) viability, CellTiter-Glo, 72 h; series mostly up to 44.5 µM
# Procedure, shortened: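 Compounds are pinned in dose-response onto KB-8-5-11 cells (500 cells/well, colchicine-free medium) and left 72 h at 37 degree C. CellTiter-Glo luminescence then yields AC50 values.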
# Potency is read from the fitted curve at half-maximal effect.
row,Compound,Potency
1,C=C(COC(=O)C(O)C(O)CN)C12OC1C1(C)C(=CC2=O)C(O)C(O)CC1C (stereo not given),inactive
2,CNc1cccc(CCOc2ccc3c(c2)CN(CC(F)(F)F)C(=O)[C@H](CC(=O)O)C3)n1,inactive
3,CC(/C=C/C(=O)NO)=C\[C@@H](C)C(=O)c1ccc(N(C)C)cc1,0.58 µM (active)
4,CCc1cc2c(cc1CC)CC(NCC(O)c1ccc(O)c3[nH]c(=O)ccc13)C2 (stereo not given),inactive
5,CC1(C)Oc2ncnc(N)c2N=C1c1ccc(C23CCC(CC(=O)O)(CC2)CC3)cc1,inactive
6,COc1ccc(C#Cc2ccc(C(=O)N3CCC[C@@H](O)C3)c(F)c2)cc1,inactive
7,CCCCc1ccc(NS(=O)(=O)c2ccc(F)cc2)cc1,inactive
8,CCCCCCCCCCCCCCCC(=O)OC[C@@H](COP(=O)([O-])OCC[N+](C)(C)C)OC(=O)CCCCCCCCCCCCCCC,inactive
9,CCN1CCCC1CNC(=O)c1cc(S(=O)(=O)CC)ccc1OC (stereo not given),inactive
10,C=C1CC[C@@H]2[C@](C)(CO)[C@H](O)CC[C@@]2(C)[C@@H]1CC(O)C1=CCOC1=O (stereo not given in full),inactive
11,CC1(C=O)CCCC2(C)C1CCC13CC(CO)C(CCC12)C3 (stereo not given),inactive
12,O=C(Nc1cnc(Cl)nc1)c1ccc(F)c(F)c1,inactive
13,C=C(C(=O)O)[C@@H]1CC=C(CCC(C)=O)[C@@H](C)CC1,inactive
14,CCN(CC)c1ccc(N=Nc2ccc(S(=O)(=O)N(C)C)cc2)c(S(=O)(=O)NCC[n+]2ccccc2)c1,inactive
15,CC(C)NC(=O)COc1cccc(-c2nc(Nc3ccc4[nH]ncc4c3)c3ccccc3n2)c1,8.2 µM (active)
